In PubChem BioAssay one finds z-score and composite z-score data, which are given here for 9 molecules.

A short description of assay [1]: HepG2 liver cancer cell viability effects, profiling panel, resazurin fluorescence, 24 h, PK04 Diversity Set (AID 1172). Conditions: higher = more signal. On the technique in general: Resazurin is reduced to fluorescent resorufin, in cell work by metabolically active cells.
A short description of assay [2]: basal S. cerevisiae growth modulation, no modifier, primary screen, OD600, strain BY4716, 24 h, basal condition (AID 1173). Conditions: OD600, 24 h, higher = more signal, called active from +8 up or from −8 down.
The nature of assay [3]: MM1S myeloma cell viability, profiling panel, resazurin fluorescence, basal, 24 h, PK04 Diversity Set (AID 1174).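 Note: MM1S multiple myeloma cell line.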 Conditions: higher = more signal, called active from +8 up or from −8 down.
Assay [4] deals with Dihydroorotate dehydrogenase (quinone), mitochondrial (Plasmodium falciparum (isolate 3D7)) (UniProt Q08210). The experiment in a line: PfDHODH enzyme inhibitors, primary screen, biochemical, C-terminal His tag, absorbance 600 nm (AID 1175).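 Note: recombinant parasite enzyme with a five histidine tag at its C terminus.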 Conditions: DCIP absorbance 600 nm, higher = more signal, called active from +8 up or from −8 down.
Assay [5] is described as follows: P. aeruginosa biofilm formation inhibitors, primary screen, strain PAO1, LB-PBS medium, absorbance 600 nm (AID 1176). The settings on record: P. aeruginosa PAO1 growth/biofilm, A600, 12 h; higher = more signal.
Assay [6] in a line: S. cerevisiae RM11-1a growth modifiers, primary screen, strain RM11-1a, OD600, basal, 24 h (AID 1177).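 Note: cultures grown under basal conditions with no added stressor.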 The settings on record: OD600, 24 h, higher = more signal, called active from +8 up or from −8 down.
Assay [7] is described as follows: E. coli acrAB mutant growth effects, primary screen, E. coli filamentation inducers, strain DRC39, OD650, 24 h (AID 1178).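 Note: growth measured as culture turbidity by optical density at 650 nm.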 Conditions: higher = more signal, called active from +8 up or from −8 down.
The nature of assay [8]: E. coli acrAB mutant growth effects, primary screen, E. coli filamentation inducers, strain DRC39, OD650, 48 h (AID 1179).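 Note: screen aims at cell division blockers that make cells filament.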 The settings on record: E. coli DRC39 delta-acrAB growth, higher = more signal, called active from +8 up or from −8 down.
A short description of assay [9]: RPMI8226 myeloma cell viability, profiling panel, resazurin fluorescence, basal, 24 h, PK04 Diversity Set (AID 1180).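 Note: RPMI8826 multiple myeloma cell line at 5000 cells per well.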 Conditions: higher = more signal.
In assay [10] the target is E3 ubiquitin-protein ligase XIAP (Homo sapiens) (UniProt P98170). The experiment in a line: XIAP binders, primary screen, biophysical, small-molecule microarray, fluorescence 635 nm (AID 1181).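 Note: score merges 667 nm emission and signal to noise over triplicate slides.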 Conditions: small-molecule microarray binding, higher = more signal.
Assay [11] deals with XIP peptide (Xip251-270) binding. The experiment in a line: small-molecule binders of XIP peptide, primary screen, biochemical, small-molecule microarray, fluorescence 635/667 nm, 0.1 µg/mL protein (AID 1182). The settings on record: fluorescent protein binding, 635 nm, higher = more signal, called active from +8 up or from −8 down.
Assay [12] concerns XIP peptide (Xip251-270). The experiment in a line: small-molecule binders of XIP peptide, primary screen, biochemical, small-molecule microarray, fluorescence 635/667 nm, 0.5 µg/mL protein (AID 1183). Conditions: small-molecule microarray binding, fluorescence 635 nm; higher = more signal.
The nature of assay [13]: Plasmodium falciparum growth inhibition, primary screen, strain 3D7, DAPI fluorescence, 100 nL (AID 1184).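 Note: parasites grown inside human red blood cells in medium with human serum.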 Conditions: P. falciparum 3D7 growth, 3 d, higher = more signal.
The target of assay [14] is Homeobox protein Hox-A13 (Mus musculus) (UniProt Q62424). The experiment in a line: inhibitors of HoxA13-DNA binding, primary screen, biochemical, fluorescence polarization, labeled oligonucleotide (AID 1185). Conditions: 15 min, higher = more signal, called active from +8 up or from −8 down.
A short description of assay [15]: inhibitors of hydroxyurea-induced Chk1 phosphorylation, primary screen, imaging, HeLa, phospho-Chk1 antibody, percent positive cells (AID 1186). The settings on record: hydroxyurea-induced phospho-Chk1 immunofluorescence imaging, higher = more signal.
The nature of assay [16]: inhibitors of hydroxyurea-induced Chk1 phosphorylation, primary screen, imaging, HeLa, phospho-Chk1 nuclear intensity (AID 1187). Conditions: hydroxyurea-induced phospho-Chk1 immunofluorescence imaging, higher = more signal.

Activity calls are given as the source filed them. Unless noted, the rule behind the calls is not given here.

Sequence of E3 ubiquitin-protein ligase XIAP (Homo sapiens) (P98170 whole entry, looked up): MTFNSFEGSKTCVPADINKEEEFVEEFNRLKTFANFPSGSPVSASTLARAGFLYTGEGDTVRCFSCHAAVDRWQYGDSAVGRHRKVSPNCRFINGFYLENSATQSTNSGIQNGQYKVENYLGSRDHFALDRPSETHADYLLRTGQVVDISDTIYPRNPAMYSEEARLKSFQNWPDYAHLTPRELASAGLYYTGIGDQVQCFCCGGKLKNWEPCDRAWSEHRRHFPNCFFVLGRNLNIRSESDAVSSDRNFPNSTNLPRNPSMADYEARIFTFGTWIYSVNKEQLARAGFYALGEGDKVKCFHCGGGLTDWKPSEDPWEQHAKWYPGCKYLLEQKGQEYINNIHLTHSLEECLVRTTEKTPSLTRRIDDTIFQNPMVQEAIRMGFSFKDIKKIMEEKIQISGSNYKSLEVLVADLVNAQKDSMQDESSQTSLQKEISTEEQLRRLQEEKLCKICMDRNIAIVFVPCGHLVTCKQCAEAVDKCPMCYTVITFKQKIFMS
Sequence of Dihydroorotate dehydrogenase (quinone), mitochondrial (Plasmodium falciparum (isolate 3D7)) (Q08210 whole entry, looked up): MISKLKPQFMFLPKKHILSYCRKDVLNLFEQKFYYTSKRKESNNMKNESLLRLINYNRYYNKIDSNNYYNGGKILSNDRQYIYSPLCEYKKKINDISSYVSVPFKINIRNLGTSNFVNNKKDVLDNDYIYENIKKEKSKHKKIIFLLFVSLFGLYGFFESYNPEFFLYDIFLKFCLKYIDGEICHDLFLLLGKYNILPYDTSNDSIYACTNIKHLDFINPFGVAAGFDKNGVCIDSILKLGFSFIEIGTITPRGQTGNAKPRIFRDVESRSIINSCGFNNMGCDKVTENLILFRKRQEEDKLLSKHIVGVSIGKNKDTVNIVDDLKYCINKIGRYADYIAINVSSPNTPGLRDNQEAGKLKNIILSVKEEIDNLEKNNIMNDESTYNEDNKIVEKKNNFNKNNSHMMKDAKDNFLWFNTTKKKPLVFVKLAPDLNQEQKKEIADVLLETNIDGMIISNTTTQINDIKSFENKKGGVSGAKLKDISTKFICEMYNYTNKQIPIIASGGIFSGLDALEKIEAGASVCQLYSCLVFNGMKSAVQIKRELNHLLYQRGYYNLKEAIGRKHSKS
Sequence of Homeobox protein Hox-A13 (Mus musculus) (Q62424 whole entry, looked up): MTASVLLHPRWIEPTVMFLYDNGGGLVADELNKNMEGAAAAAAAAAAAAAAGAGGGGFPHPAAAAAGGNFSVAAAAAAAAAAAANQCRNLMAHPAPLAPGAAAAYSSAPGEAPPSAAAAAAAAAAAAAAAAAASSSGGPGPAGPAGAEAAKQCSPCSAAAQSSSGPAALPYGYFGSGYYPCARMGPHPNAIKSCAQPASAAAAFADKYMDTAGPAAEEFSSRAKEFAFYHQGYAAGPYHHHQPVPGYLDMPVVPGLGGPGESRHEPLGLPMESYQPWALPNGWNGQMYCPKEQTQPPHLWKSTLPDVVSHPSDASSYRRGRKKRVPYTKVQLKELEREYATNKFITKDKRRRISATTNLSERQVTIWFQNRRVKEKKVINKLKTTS

As to `CC(C)[Si](C#C[Si](C(C)C)(C(C)C)C(C)C)(O[C@H](c1ccccc1)c1cn(Cc2ccccc2)nn1)C(C)C`, the z-score was 0.918 in assay [1]; 1.6 (inactive) in [2]; 0.869 (inactive) in [3]; 0.0885 (inactive) in assay [5]; 1.14 (inactive) in assay [6]; -0.177 (inactive) in assay [7]. Further, the z-score in assay [8] is 0.662 (inactive); in [9] it was 1.43; in assay [13], -0.122; in [14] it was 0.371 (inactive); in assay [15], -0.269 (inactive); in [16], -0.216 (inactive). Further, the composite z-score in [4] is 0.367 (inactive); in [10] it was 0.0368; in assay [11] it was -0.464 (inactive); in assay [12] it was -0.0753.

For the molecule `CCCCC(=C=CC[C@H](O)c1ccc(OCCO)cc1)CCO`, the z-score in [1] is -0.0738; in assay [2], -2.31 (inactive); in assay [3] it was -0.149 (inactive); in assay [5] it was 0.154 (inactive); in assay [6], -0.162 (inactive); in assay [7] it was -1.28 (inactive). Besides, the z-score is -1.06 (inactive) in [8]; 0.0466 in assay [9]; -1.17 in [13]; -4.31 (inactive) in assay [14]; -0.373 (inactive) in assay [15]; -0.317 (inactive) in [16]. The composite z-score in [4] is -0.32 (inactive); in assay [10], 0.0365; in assay [11], 0.0643 (inactive); in [12], 0.256.

Turning to `CCOC(=O)C[C@H]1[C@H](OC(=O)c2cc3ccccc3oc2=O)[C@@H](NC(=O)CC(C)C)c2cc(OCCCO)ccc2N1C(=O)c1ccc2ccccc2n1`, the z-score in [1] was -0.792; in [2] it was 0.738 (inactive); in assay [3], -0.043 (inactive); in assay [5], 0.555 (inactive); in assay [6], 1.44 (inactive); in assay [7], -0.463 (inactive). Besides, the z-score in [8] is -0.416 (inactive); in [9], -0.493; in [13], -0.533; in [14], -4.43 (inactive); in assay [15] it was -0.121 (inactive); in [16] it was -0.507 (inactive). Besides, the composite z-score in assay [4] was 0.544 (inactive); in [10] it was -0.102; in [11], 2.46 (inactive); in assay [12] it was 0.46.

As to `C[N+](C)(C)CCCCCCNC(=O)[C@@H]1C[C@@H]2C(=O)N3CCC[C@H]3C(=O)N2[C@@H]1c1ccc(O)cc1`, the z-score in assay [1] was 1.4; in assay [2], -0.827 (inactive); in assay [3], 1.02 (inactive); in assay [5], -0.984 (inactive); in assay [6] it was -0.0176 (inactive); in assay [7], 0.0464 (inactive). Moreover, the z-score in assay [8] was -0.207 (inactive); in [9] it was 0.441; in assay [13], 0.0301; in assay [14], -1.82 (inactive); in assay [15] it was -0.265 (inactive); in assay [16] it was 0.127 (inactive). Further, the composite z-score was -1.53 (inactive) in assay [4], -0.169 in assay [10], 0.45 (inactive) in assay [11] and 0.723 in assay [12].

Turning to `O=C1O[C@@H](c2ccccc2)[C@@H](c2ccccc2)N2[C@@H](c3ccc(O)cc3)[C@]3(C(=O)Nc4ccc(C#CCCO)cc43)[C@@H](C(=O)N3CCN(c4ncccn4)CC3)[C@H]12`, the z-score in [1] is 1.13; in assay [2] it was 1.94 (inactive); in [3] it was 0.609 (inactive); in assay [5], 1.77 (inactive); in assay [6] it was 2.96 (inactive); in [7], 1.08 (inactive). Further, the z-score in assay [8] was 0.602 (inactive); in [9], 0.509; in assay [13] it was -2.11; in assay [14], -2.41 (inactive); in [15], -0.193 (inactive); in assay [16] it was 0.058 (inactive). For the same molecule, the composite z-score is 0.378 (inactive) in assay [4], -0.197 in [10], 0.678 (inactive) in assay [11] and 0.731 in assay [12].

Turning to `C=CCOC(=O)[C@@]1(Cc2ccccc2)C[C@H]2CO[C@H](c3ccc(OC)cc3)N2C1=O`, the z-score in assay [1] is -0.352; in [2], -2.69 (inactive); in assay [3] it was 0.437 (inactive); in assay [5], 0.125 (inactive); in [6], -1.1 (inactive); in assay [7], -0.0115 (inactive). Further, the z-score in [8] is -0.187 (inactive); in assay [9] it was 0.0399; in assay [13] it was -0.829; in [14] it was -3.45 (inactive); in [15], -0.0248 (inactive); in assay [16], -0.386 (inactive). In addition, the composite z-score is -0.972 (inactive) in assay [4], -0.184 in assay [10], -0.373 (inactive) in assay [11] and -0.0614 in assay [12].

In the case of `COCCOC(=O)N1C(=O)[C@@]2(c3cc(C#CC4(O)CCCCCC4)ccc31)[C@H](C(=O)N1CCc3cc(OC)c(OC)cc3C1)[C@H]1C(=O)O[C@H](c3ccccc3)[C@H](c3ccccc3)N1[C@@H]2c1ccc(OCCO)cc1`, the z-score in assay [1] is -0.614; in assay [2] it was 1.66 (inactive); in [3] it was -0.935 (inactive); in [5], 3.41 (inactive); in [6], 2.54 (inactive); in assay [7], -0.201 (inactive). Further, the z-score is 0.389 (inactive) in assay [8]; -0.607 in assay [9]; -2.25 in assay [13]; 2.15 (inactive) in [14]; -0.149 (inactive) in [15]; -0.247 (inactive) in assay [16]. Besides, the composite z-score in assay [4] was -0.494 (inactive); in [10], 0.107; in assay [11] it was 0.402 (inactive); in [12] it was 0.62.

As to `C=CCNC(=O)[C@@H]1[C@H]2C(=O)O[C@H](c3ccccc3)[C@H](c3ccccc3)N2[C@H](c2ccccc2OCCO)[C@@]12C(=O)N(C(=O)OCCOC)c1ccc(C#CC3(O)CCCCCC3)cc12`, the z-score in assay [1] was -0.405; in assay [2], 0.605 (inactive); in [3], -2.57 (inactive); in [5], 2.12 (inactive); in assay [6], 0.766 (inactive); in assay [7], 0.0265 (inactive). In addition, the z-score in [8] is -0.609 (inactive); in [9], -3.27; in [13], -2.21; in assay [14] it was -2.56 (inactive); in assay [15], -0.0659 (inactive); in [16] it was 0.294 (inactive). In addition, the composite z-score was -1.91 (inactive) in [4], 0.133 in assay [10], 0.99 (inactive) in assay [11] and 0.674 in [12].

Turning to `C=CCC(OC(C)=O)[C@@H]1[C@@H](N(Cc2cccc3ccccc23)C(=O)Cc2ccc(F)cc2)c2cc(OCCCO)ccc2N1C(=O)c1ccc2ccccc2c1` (some centres undefined), the z-score in [1] is 0.921; in assay [2], 0.274 (inactive); in assay [3], 0.697 (inactive); in assay [5], -0.0057 (inactive); in assay [6], 0.036 (inactive); in assay [7] it was 0.655 (inactive). For the same molecule, the z-score in assay [8] was 0.83 (inactive); in [9], 0.276; in assay [13] it was -1.85; in [14] it was -1.39 (inactive); in [15] it was -0.457 (inactive); in assay [16], -0.395 (inactive). Further, the composite z-score was 0.339 (inactive) in [4], 0.34 in assay [10], -1.12 (inactive) in assay [11] and -0.277 in assay [12].
